Source: PubChem BioAssay
Compounds with a hit are over-represented: about 21% of the library has one in this group of screens.
Pf growth 48h – P. falciparum growth inhibition at 48 hours (one generation); 310,000 compounds, 5.9% hits; P. falciparum luciferase growth in erythrocytes, 48 h; Potency, µM (titrated, usually from 28.7 µM), without a hit: at the top dose activity change, negative = inhibition, actives largely listed as inhibitors; AID 504832; further: potency means the concentration at half of the fitted maximal effect; on the % scale 0 is the no-effect control and ±100 the full control effect
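Firefly luciferase activity from engineered P. falciparum reports growth; inhibitors lower the luminescent signal. Cultures contained 2% hematocrit erythrocytes at 0.1% final parasitemia.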
Pf growth 96h – P. falciparum growth inhibition at 96 hour, primary screen for plastid delayed-death inhibitors; AID 504834; 320,000 compounds, 6.9% hits; Potency, µM (doses to about 28.7 µM), for inactives: at the highest dose activity change, negative = inhibition, usual class: inhibitors; P. falciparum luciferase reporter growth, 96 h; further: potency means the concentration at half of the fitted maximal effect; on the % scale 0 is the no-effect control and ±100 the full control effect
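Cell-based qHTS: luciferase-tagged P. falciparum in erythrocytes (2% hematocrit, 0.05% parasitemia final) incubated with compounds for 96 hours, 37 C, 5% CO2; luciferase detection reagent then added and luminescence measured.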
Shiga inhibitor – Shiga toxin inhibition; Vero cells, Shiga toxin protein synthesis inhibition reporter; inhibition, % at 38.7 µM; 290,000 compounds, 9.2% hits; in the data active means inhibition mostly above about 28%, no sharp cut-off; inactive means mostly below about 43%; further: 0% is about no effect
Sm TGR inh – S. mansoni TGR enzyme inhibition. Q962Y6. purified TGR, DTNB reduction, TNB absorbance 405 nm. Potency, µM (doses to about 114 µM), for inactives: top-dose activity change, negative = inhibition, actives largely listed as inhibitors. 360,000 compounds, 3% hits; further: potency means the concentration at half of the fitted maximal effect; on the % scale 0 is the no-effect control and ±100 the full control effect; nearly all actives have a fitted effect of over 60% in size
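Kinetic colorimetric format: TGR-catalysed, NADPH-driven DTNB reduction monitored via TNB absorbance. Enzyme dispensed at 20 nM; compound exposure 15 min at room temperature before reaction start.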
Cycloheximide cs – counter-screen hit for Shiga toxin inhibitors, cycloheximide; 300,000 compounds, 12% hits; max response, %; cell reporter, cycloheximide protein synthesis inhibition counterscreen; in the data active means max response mostly above about 13%, no sharp cut-off; inactive means mostly below about 14%; further: read at 38.3 µM for the half of the compounds with a filed dose; 0% is about no effect
NS1 inh – inhibitors of influenza NS1 protein function; 270,000 compounds, 0.4% hits; Potency, µM (doses to about 46.1 µM), for the others: top-dose activity, positive = more growth; calls by dose curve; further: potency means the concentration at half of the fitted maximal effect; actives are rising curves; nearly all actives have a fitted effect of over 50% in size
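Compounds were scored for reversing the slow growth caused by influenza A NS1 in S. cerevisiae, measured by optical density at 600 nm. Assay medium contained 2% galactose at pH 6.0; NS1-free yeast of the same strain were the positive control.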
* hit, by the source's call; ? = inconclusive; · = no result shown; [ ] = another dose, or the depositor's remark. Unless noted, the call rests on the fitted dose curve; in most records, active means well fitted curve in the direction sought with a large enough effect; inconclusive means small, poorly fitted or top-dose-only effect, or another doubt; inactive means no such curve, though single readings can be large; an effect the other way counts as inactive or inconclusive.

SMILES | Pf growth 48h | Pf growth 96h | Shiga inhibitor | Sm TGR inh | Cycloheximide cs | NS1 inh
Cc1onc(-c2c(F)cccc2Cl)c1C(=O)NCc1cccs1 | 10% | 8% | 15 | 8% | -2 | 4%
COc1cc(CNc2nc3c(C)cc(C)cc3s2)ccc1O | · | 3% | 48* | -20% | 25* | 3%
COc1c(C(=O)NNC(=O)c2ccccc2)csc1Br | 140% | 169% | 48* | 16% | 35* | -4%
COc1ccc(C(=O)NCc2ccc3c(c2)OCO3)cc1S(=O)(=O)N(C)Cc1ccccc1 | 1% | -16% | -8 | 5% | -2 | 23%
COc1ccc(CCNC(=O)Cn2cccc2C(=O)c2ccccc2C)cc1OC | -27% | 9.3µM* | -12 | 2% | 1 | -9%
COc1ccc(/C=N/NC(=O)c2[nH]ncc2Br)c(OC)c1 | 21% | 28% | 68* | -20% | 38* | 7%
CC(Sc1nnc(-c2ccco2)o1)C(=O)NCCC1=CCCCC1 (configuration not stated) | ? | ? | -4 | 45µM* | -1 | ·
CCCc1cc(=O)[nH]c2nnc(SCC(=O)Nc3cccc(C)c3)n12 | · | · | · | -2% | · | ·
COc1ccc(Cl)cc1Nc1nc(-c2sc(NC(=O)CC(C)C)nc2C)cs1 | 10µM* | 9.3µM* | -12 | 3% | -1 | 0%
Cc1cccc(-n2ncc3c(N4CCOCC4)ncnc32)c1 | 64% | 16% | -11 | -20% | 15* | -22%
CCc1c(C(=O)NNC(=O)Nc2ccc3c(c2)OCO3)csc1C | 28% | -27% | 20 | -12% | 38* | -6%
CCOC(=O)/C(=N\NC(=O)c1ccccc1)c1ccccc1 | · | -38% | 21 | 7% | 16 | -95%
Cc1c(OCC(=O)NCc2ccncc2)ccc2c3c(c(=O)oc12)CCCC3 | 20% | ? | 4 | 0% | 9 | 12%
O=C(CNc1ccc(C(F)(F)F)cc1[N+](=O)[O-])OCC(=O)c1ccccc1 | · | 3% | 30 | 2% | 3 | 6%
COC(=O)[C@]1(CC(C)C)N[C@H](c2ccc(-c3ccc(OC)cc3)cc2)[C@@H]2C(=O)N(C)C(=O)[C@@H]21 | ? | ? | · | -26% | · | ·
COc1cc(/C=C/CN2CCC(Oc3ccc(C(=O)N4CCCC4)cc3)CC2)ccc1O | ? | ? | 8 | 18µM* | 4 | 32%
Cc1ccccc1OS(=O)(=O)c1cn(C)c(=O)n(C)c1=O | 20% | 1% | -19 | -1% | -2 | 3%
Nn1c(SCC(=O)NC(=O)Nc2ccc3c(c2)OCCO3)nnc1C1CC1 | 80% | 105% | 43 | -7% | 20 | ·
Cc1cccc(OCCCSc2nc(-c3ccc(C(C)(C)C)cc3)nc3cc(=O)[nH]n23)c1C | · | · | · | -7% | · | ·
CCN1C(=O)/C(=C/c2nc3ccccc3c(=O)[nH]2)c2ccccc21 | -2% | 20% | -3 | -16% | 26* | 6%
CCN(CC)CCn1c2c(c(SCC(=O)Nc3cccc(C(C)=O)c3)nc1=O)CCCC2 | ? | ? | · | 45µM* | · | ·
O=C1C(=O)N(CCN2CCOCC2)C(c2cccnc2)/C1=C(/O)c1ccc(Cl)cc1 (configuration not stated) | 9% | 2% | -5 | · | -4 | 5%
CCOC(=O)CS(=O)(=O)c1ccc2ccccc2c1 | 4% | 29% | -7 | -15% | -3 | -28%
COc1ccc(C2C(C#N)=C(C)NC3=C2C(=O)c2ccccc23)cc1 (configuration not stated) | -22% | ? | -18 | -21% | 1 | 0%
COc1ccc(S(=O)(=O)N2CCN(Cc3ccc4c(c3)OCO4)CC2)cc1C | · | · | · | 3% | · | ·
CCOC(=O)c1ccc(NC(=O)c2ccc(OC(C)C)c(OC)c2)cc1 | ? | 19% | -13 | 8% | -4 | -7%
Cc1ccc(Cn2nnc3c(=O)n(Cc4cccc(C)c4)cnc32)cc1 | ? | -13% | -3 | 4% | 9 | -12%
COCc1nn2cc(-c3ccc(C)cc3)nc2s1 | · | · | · | 6% | · | ·
O=C(Nc1ccccn1)c1ccc(C(=O)Nc2ccccn2)cc1 | 12% | -6% | 11 | 7% | 1 | -2%
